Only a sample is shown.
aSyn UTR act = Activators via SNCA 5'UTR binding, MLPCN | alpha-synuclein 5'UTR reporter, activators screen | activity score, % (tested at 7.5 µM), hits read low | 300,000 compounds, 7.1% hits | AID 1814, 2009; in the data active means activity score below about -60%
Starred values were filed as active, the others as inactive.

SMILES | aSyn UTR act
Cc1ccc(Cc2cnc(NC(=O)c3cccs3)s2)cc1 | -91.2*
COc1ccc(C2=Nn3c(nnc3-c3ccco3)SC2)cc1OC | 79.0
Cc1oc(C(C)(C)C)cc1C(=O)Nc1ccc2c(c1)OCO2 | -87.0*
Cc1ccc2cc(C#N)c(NCc3ccco3)nc2c1 | -67.2*
O=C(c1cc(-c2cccs2)on1)N1CCOCC1 | -169.3*
O=C(Cc1ccccc1)Nc1nnc(-c2cccs2)s1 | -142.4*
CC1Oc2ccccc2C=C1/C=N/NC(=O)c1ccccc1O (configuration not stated) | -130.8*
Fc1ccc(COc2ccc(-c3nnco3)cc2)c(Cl)c1 | -96.4*
Cc1nc(C(F)(F)F)ccc1C(=O)NCC(O)c1ccccc1 (configuration not stated) | -66.6*
CCN(CC)CCCNc1nc2cc(OC)c(OC)cc2c2nc(-c3cccnc3)nn12 | -79.5*
CC(=O)OC(CC(=O)O)C[N+](C)(C)C (configuration not stated) | 67.7
Cc1nc(SCc2ccccc2)nc2c1CCC2 | -115.0*
COc1ccc(-c2cc(C(=O)N3CCCCC3)no2)cc1OC | -111.7*
O=C(COc1ccccc1)Nc1nc2ccccc2[nH]1 | -150.3*
S=C(Nc1cccc2ccccc12)NC1CCCCC1 | -195.3*
Cc1cc(C(=O)Nc2ccc(Cl)cc2)c(C)n1Cc1cccs1 | -67.2*
Cc1cc(NC(=O)c2cccc(Cl)c2)n[nH]1 | -70.8*
CCCN1CCC(=O)N([C@H](CSc2ccc(OC)cc2)CC(C)C)CC1 | -113.5*
C=CCOc1c(Cl)cc(C(=S)N2CCCC2)cc1OCC | -94.9*
O=C(Nc1cnc2ccccc2c1)c1cccnc1 | -101.0*
Nc1ccc2c(c1Cl)C(=O)c1ccc(N)c(Cl)c1C2=O | -88.0*
O=C(O)c1ccc(Nc2nc(-c3ccccc3)cs2)cc1 | -113.9*
Clc1ccc(/C=N/Nc2ccccn2)cc1 | -162.9*
C(=N\Nc1ccc2nncn2n1)/c1ccccn1 | 66.6
CCCCNS(=O)(=O)c1ccc(NC(=O)c2cccs2)cc1 | -65.9*
SMILES | aSyn UTR act
CN(C)c1ccc(NC(=O)/C=C/c2c(Cl)cccc2Cl)cc1 | -80.1*
CCOCC(=O)Nc1cc(C(=O)Nc2cc(C)cc(C)c2)ccc1Cl | -66.2*
Cc1nc(NC(=O)c2ccccc2)sc1-c1csc(Nc2ccc(C(=O)O)cc2)n1 | -73.3*
Cc1cc2[nH]c3c(c[n+](C)c4ccccc34)c2cc1C | 101.2
O=C(Nc1nnc(Cc2ccccc2)s1)c1ccco1 | -94.7*
CCOC(=O)N1CCN(S(=O)(=O)c2ccc(C(=O)NNc3nc4cc(C)cc(C)c4s3)cc2)CC1 | 66.0
Cn1cc(C(=O)N/N=C/c2ccc3c(c2)OCO3)c2ccccc21 | -275.8*
CN1CCN(c2ccc(C(=O)c3ccc(F)cc3)cc2)CC1 | -133.0*
Clc1ccccc1OCc1nnc(-c2ccccc2)o1 | -109.4*
CCOc1ccc(-c2noc(-c3cccnc3)n2)cc1OC | -94.8*
CCC(=O)N1CCN(c2nc3ccc(Br)cc3s2)CC1 | -116.8*
CCCOc1ccc(CSc2nc3ccccc3[nH]2)cc1 | -126.6*
O=C(/C(C=Nc1cccc(C(F)(F)F)c1)=C(/O)c1ccco1)C(F)(F)F | -193.8*
Nc1cc(Nc2ccc(Br)cc2)nc(N)n1 | -149.4*
Cc1cccc(-n2cc(-c3ccccc3)[nH]c2=S)c1 | -108.1*
O=C(c1cc(COc2ccc3ncccc3c2)on1)N1CCC[C@H]1CO | -66.7*
CCN(CCO)c1ccc(N=Nc2cc(C)[nH]n2)cc1 | 102.3
COc1ccc(-c2ccc(SC)nn2)cc1 | 75.0
COc1ccccc1CC(=O)Nc1cc2oc3ccccc3c2cc1OC | -129.2*
O=C(/C=C/c1ccccc1)Nc1ccc(Br)cn1 | -124.6*
CCOC(=O)Cc1csc(NC(=O)c2ccco2)n1 | -162.4*
Nc1c(C(=O)N2CCCC2)sc2nc(-c3ccccc3)ccc12 | -190.4*
Cc1cc(-c2nc3ncccc3o2)ccc1NC(=O)CC(C)C | -74.7*
O=C(Nc1ccc2oc(=O)ccc2c1)c1ccco1 | -74.7*
Cc1ccc2nc(=O)c(NNc3ccccc3)cnc2c1 | -217.6*
SMILES | aSyn UTR act
C(=C\c1ccccc1)/CSc1ccccn1 | -186.8*
CCC1(COC(=O)Nc2cccc(Cl)c2)COC1 | -93.4*
CC(=O)COc1ccc2cc(-c3ccccc3)c(=O)oc2c1 | -63.9*
CCOC(=O)c1cnn(-c2ccc(C(F)(F)F)cn2)c1N | -277.4*
COc1ccc(C(=O)O/N=C(/c2ccccc2)c2ccncc2)cc1 | -71.7*
Clc1ccc(Cc2noc(-c3cccs3)n2)cc1 | -132.1*
CCN(CC)c1ccc(NC(=O)Nc2cccc3ccccc23)cc1 | -114.7*
CCCn1nnc(NC(=O)c2ccc(OC)cc2)n1 | -121.4*
CCCCn1nc(NC(=O)COC)c2cc3cc(OC)ccc3nc21 | -77.6*
CCCOC(=O)Nc1ccc(N2CCCCC2)cc1 | -67.3*
O=C(Nc1nc2c(s1)CCc1ccccc1-2)c1ccco1 | -140.3*
O=C(NC1CCCC1)c1cc(-c2ccc(Cl)cc2)on1 | -233.5*
CN1CCSc2ccc(C(=O)Nc3cc(F)ccc3F)cc21 | -98.2*
COc1ccc(NC(=O)c2cccs2)cc1O | -134.9*
Cc1ccnc(NC(=O)CNC(=O)c2sc3ccccc3c2Cl)c1 | -215.6*
CC(=O)N(Cc1ccco1)c1nc(C(=O)Nc2ccc(Cl)cc2)c(C)s1 | -104.8*
COc1ccc(OCc2cc(C(=O)N(C)C(C)c3ccon3)no2)c(Cl)c1 (configuration not stated) | -114.8*
N#CC1=C(N)Nc2nc3ccccc3n2C1c1ccc(F)cc1 (configuration not stated) | -117.1*
O=C(CCc1nnc(-c2ccccc2)o1)NC1CCCCC1 | -65.6*
CCCN1CCC(=O)N([C@H](CSc2ccccc2)c2ccccc2)CC1 | -72.1*
OCCn1c(-c2ccc3c(c2)OCO3)csc1=Nc1ccccc1 | -97.1*
COc1cc2nc(N3CCN(c4cc(C)ccc4C)CC3)nc(N)c2cc1OC | 94.5
COc1ncccc1-c1nnn(-c2ccc(C)cc2)n1 | -160.6*
CC(=O)c1cnc2cc(-c3ccc(C)cc3)nn2c1C | -242.6*
O=C(NCCc1ccc(O)cc1)c1ccc(Cl)cc1 | -121.3*
SMILES | aSyn UTR act
O=C(Nc1ccccc1C(=O)Nc1nnc(C(F)(F)F)s1)c1ccccc1 | 58.5
Cc1ccc(N/C=C/C(=O)c2ccco2)c(O)c1 | -158.4*
c1ccc(-c2cc(N3CCCCCC3)n[nH]2)cc1 | -73.7*
O=C(c1nn2c(C(F)(F)F)cc(-c3cccs3)nc2c1Br)N1CCCc2ccccc21 | 82.2
CS(=O)(=O)c1nc2c(cc1C#N)CCCC2 | -85.3*
COc1ccc2c(/C=N/Nc3ccc(C(=O)O)cc3)c[nH]c2c1 | -134.8*
CC(=O)NC(c1ccc(C(C)C)cc1)c1ccc2cccnc2c1O (configuration not stated) | 66.9
Clc1cccc(/C=N/Nc2ncnc3ccccc23)c1 | -197.9*
c1ccc(-c2nnc(SCc3cn4ccsc4n3)o2)cc1 | -75.2*
